About 83,000 compounds went through this panel and 20% of them were active in at least one assay; those are over-represented in the sample as a whole.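 Growth was measured after 48 h exposure to one concentration of compound in 96-well plates. Values under 10 count as active.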 The source made the active and inactive calls.

The experiment has as its system MDA-MB-468 breast. In words: NCI-60 one-dose screen, 48 h (100 = growth as untreated, 0 = no growth, -100 = all killed). The settings on record: 10 µM unless noted.
For the molecule `Cc1nc2c(=O)[nH]c(SCC(=O)Nc3cccc(F)c3)nc2[nH]c1=O`, the growth is 98.9% (inactive).

Consider `ClC(Cl)c1nc(-c2cccnc2)n2nc(-c3ccccc3)cc2n1`, for which the growth is -29.7% (active).

With `Cc1ccc(N=C=C(c2ccccc2)c2ccccc2)cc1`, the growth was 69.1% (inactive).

(Values after PubChem BioAssay (NCI).)
